Assay results from PubChem BioAssay (NCI).
This is part of a sample that, as a whole, favours compounds with a hit. Of some 79,000 tested, about 15% had one in any assay. Cut-off read from the data, not from the text of the source: active = growth inhibition above about 70%; inactive = the rest.

Experiments:
[1] = NCI Yeast Anticancer Drug Screen. Data for the rad50 strain (AID 155);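 note: 0% = growth of vehicle-only cultures of the same strain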; settings: S. cerevisiae rad50 strain growth inhibition; at 50.0 µM; hits give high values
Method in brief: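 Readout: growth inhibition relative to vehicle-treated cultures. Compound exposure was carried out in a genetically defined yeast strain deficient in DNA damage repair.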

[2] = NCI Yeast Anticancer Drug Screen. Data for the mec2-1 strain (AID 157); settings: S. cerevisiae mec2-1 strain, at 50.0 µM, hits give high values
Method in brief: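 mec2-1 yeast strain, carrying an alteration in DNA damage repair or cell cycle control, was exposed to compounds; growth inhibition was measured relative to vehicle-treated controls.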

[3] = NCI Yeast Anticancer Drug Screen. Data for the sgs1 mgt1 strain (AID 161);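 note: 0% = growth of cultures given vehicle only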; settings: S. cerevisiae sgs1 mgt1 strain, at 50.0 µM, hits give high values
Method in brief: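 Growth of a repair-deficient yeast mutant was monitored after compound treatment and expressed as inhibition relative to vehicle-treated cultures.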

[4] = NCI Yeast Anticancer Drug Screen. Data for the cln2 rad14 strain (AID 165);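 note: 0% = growth equal to vehicle treated cultures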; settings: S. cerevisiae cln2 rad14 strain, at 50.0 µM, hits give high values
Method in brief: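 Yeast carrying cln2 and rad14 alterations (cell cycle control and DNA damage repair) were exposed to compounds. Growth inhibition was measured against vehicle-treated controls.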

[5] = NCI Yeast Anticancer Drug Screen. Data for the bub3 strain (AID 167); settings: S. cerevisiae bub3 mutant strain, at 50.0 µM, hits give high values
Method in brief: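 Readout: yeast growth inhibition, expressed relative to vehicle-only wells. The test organism is a mutant strain from a panel with lesions in DNA repair or checkpoint genes.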

[6] = NCI Yeast Anticancer Drug Screen. Data for the mlh1 rad18 strain (AID 175); settings: S. cerevisiae mlh1 rad18 strain growth inhibition; at 50.0 µM; hits give high values
Method in brief: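 Growth inhibition of the yeast strain was measured after compound exposure and expressed relative to vehicle-treated controls. The strain carries defined defects in DNA damage repair.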

Measured: growth inhibition

O=C(O)C1C(Br)C(Br)C1C(=O)O (stereo not given) (tested in a mixture with another compound)
inactive: [1] 0.25% | [2] -16.6% | [3] -12.2% | [4] -22.2% | [5] -15.3% | [6] -19.3%

Nc1ncnc2c1ncn2C1C=CC(COS(N)(=O)=O)C1 (stereo not given)
inactive: [1] 13.2% | [2] 21.9% | [3] 0.7% | [4] 10.8% | [5] 13.9% | [6] 29.4%

CC(C)CCOc1ccc(CCO)cc1
inactive: [1] 0.45% | [2] -8.9% | [3] -4.5% | [4] -7.75% | [5] -36.4% | [6] -24.8%

CCNS(=O)(=O)c1cc(C(=O)O)cc(C(=O)O)c1
inactive: [1] 6.9% | [2] -7.6% | [3] -4.95% | [4] -28.9% | [5] -5.55% | [6] 0.15%

COc1cccc2c1C(=N)c1c(O)c3c(c(O)c1C2=O)C[C@@](O)(C(C)=O)C[C@@H]3OC1CC(N)C(O)C(C)O1 (stereo not given in full)
inactive: [1] 42.5% | [2] -26.1% | [3] -11.7% | [4] 34.2% | [5] -4.35% | [6] 13.9%

CC(C)(C)C(=O)C(C(=O)c1ccccc1)C(=O)C(C)(C)C
inactive: [1] -4.65% | [2] -16.4% | [3] 19.9% | [4] 6.85% | [5] 9.8% | [6] -30.2%

COC(=O)C(Cc1ccccc1)NP(=O)(O)OCC1OC(n2cc(I)c(=O)[nH]c2=O)CC1O (stereo not given)
inactive: [1] -11.8% | [2] -2.65% | [3] -15.2% | [4] -10.5% | [5] -10.1% | [6] 0.85%

CC(/C=C/C(=O)c1ccccc1)=C\C=N\N(C)c1ccccc1
inactive: [1] 17.2% | [2] 2.8% | [3] -1.05% | [4] -40.8% | [5] 4.95% | [6] 1.5%

CCCCCCC1NN(C(C)=O)C(CCCCCC)NN1C(C)=O (stereo not given)
inactive: [1] 10.5% | [2] -4.1% | [3] 7.65% | [4] 49.1% | [5] 7.1% | [6] -3.75%

COc1ccc(/C(Nc2ccccc2)=C(\CCl)c2ccccc2)cc1OC
inactive: [1] 6.5% | [2] 7.75% | [3] 34.5% | [4] 5.1% | [5] 44.4% | [6] 9.25%

COc1ccc(N2C(=O)C3c4[nH]c5ccc(C)cc5c4C4CCC(C)CC4C3C2=O)cc1 (stereo not given)
inactive: [1] -24.2% | [2] -0.6% | [3] 1.65% | [4] -6.9% | [5] -13.3% | [6] -4.55%

CCOC(=O)/C=C/c1nc(C(=O)OCC)c(C)c(=O)[nH]1
inactive: [1] -0.55% | [2] 8.3% | [3] 22% | [4] 7% | [5] 1.25% | [6] -24.1%

CC1(C)OC2OC(COC(=O)c3ccccc3)C(N3C(=O)c4ccccc4C3=O)C2O1 (stereo not given)
inactive: [1] 58.2% | [2] 9% | [3] 64.1% | [4] 30.1% | [5] 40.4% | [6] 49%

COc1ccc2c(c1)CC[C@@H]1[C@@H]2CC[C@]2(C)[C@H](S)CC[C@@H]12
inactive: [1] -3.45% | [2] -15.7% | [3] 21.4% | [4] -41% | [5] 18.1% | [6] -7.3%

Clc1ccccc1OCc1cnc[nH]1
inactive: [1] -4.05% | [2] -23.7% | [3] -14.9% | [4] 6.2% | [5] -9.85% | [6] -8.7%

Cc1ccc2c(c1)C(C)(C)C(C)C2(C)C (stereo not given)
inactive: [1] -3.05% | [2] -8.2% | [3] -13.8% | [4] -19.9% | [5] 9.25% | [6] 21.3%

CC1=C(C(=O)NC(C)(C)C)CC(C(=O)NC(C)(C)C)C(C)N1 (stereo not given)
inactive: [1] -21.4% | [2] -25.8% | [3] -17.6% | [4] 2.45% | [5] -3.2% | [6] -18.2%

Cn1cnc([N+](=O)[O-])c1C(=O)NCc1ccccc1
inactive: [1] -2.5% | [2] 9.1% | [3] 5.15% | [4] -20.8% | [5] -7.35% | [6] -9.05%

COc1ccc2c(c1)CC/C2=N/O
inactive: [1] -10.7% | [2] 3.05% | [3] -4.5% | [4] -21.3% | [5] -22.8% | [6] 2.1%

COc1cc2c(c(OC)c1OC)C(=O)[C@@H](O)[C@H]2N
inactive: [1] -10.4% | [2] -31.9% | [3] -13% | [4] -25.5% | [5] -23.8% | [6] -41.5%
